# Measured values reported in PMC5540273 (PLoS ONE, 2017).
# Legend:
# Conditions in all cases: concentration: 1 μM, replicates: in singlicate; n = 1
# [1] = test system: AAK1
# [2] = test system: ABL1-nonphosphorylated
# [3] = test system: ABL1-phosphorylated
# [4] = test system: ABL2
# [5] = test system: ACVR1B
# [6] = test system: ACVR1
# [7] = test system: ACVR2A
# [8] = test system: ACVR2B
# [9] = test system: ACVRL1
# [10] = test system: T1, ADCK3
# T1 construct: gene CABC1
# [11] = test system: ADCK4
# [12] = test system: AKT1
# [13] = test system: AKT2
# [14] = test system: AKT3
# [15] = test system: ALK
# [16] = test system: T2, AMPK-alpha1
# T2 construct: gene PRKAA1
# [17] = test system: T3, AMPK-alpha2
# T3 construct: gene PRKAA2
# [18] = test system: ANKK1
# [19] = test system: T4, ARK5
# T4 construct: gene NUAK1
# [20] = test system: T5, ASK1
# T5 construct: gene MAP3K5
# 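Further: KINOMEscan kinase panel screen.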
SMILES,%Inh [1] [%],%Inh [2] [%],%Inh [3] [%],%Inh [4] [%],%Inh [5] [%],%Inh [6] [%],%Inh [7] [%],%Inh [8] [%],%Inh [9] [%],%Inh [10] [%],%Inh [11] [%],%Inh [12] [%],%Inh [13] [%],%Inh [14] [%],%Inh [15] [%],%Inh [16] [%],%Inh [17] [%],%Inh [18] [%],%Inh [19] [%],%Inh [20] [%]
Cc1ccc(NC(=O)c2ccc(Cl)c(Cl)c2)cc1-c1ccc(C(=O)Nc2ccncc2)cc1 [GSK1398460],8,26,4,41,0,6,0,2,0,9,20,0,15,0,41,21,21,18,10,16
COc1cc(Nc2nccc(N3CCC(NC(=O)Nc4ccc5c(c4)OCO5)C3)n2)cc(OC)c1OC (centres unmarked) [GSK1379766],66,0,0,0,0,11,0,0,0,0,69,0,2,0,63,2,10,36,24,4
COc1cc(Nc2ccnc3cc(-c4ccncc4)ccc23)cc(OC)c1OC.Cl [GW494610],0,97.9,99.4,93,86,99.5,0,54,88,98.6,14,0,10,0,29,5,32,0,12,0
Cl.Cl.NCC(NC(=O)c1cc(-c2cccnc2)c(-c2ccnc3[nH]ccc23)s1)c1ccccc1 (centres unmarked) [GSK1323434],59,54,37,30,0,19,0,0,0,97.5,71,7,10,86,23,0,0,0,0,0
CC(C)c1nc(-c2ccc(F)c(NS(=O)(=O)c3c(F)cccc3F)c2)c(-c2ccnc(Nc3ccc(N4CCOCC4)nc3)n2)s1 [GSK1804250],7,99.8,98.8,99.3,91.9,87,0,75,52,99.4,88,0,13,2,26,59,69,23,21,0
Cc1ccc(NC(=O)c2cccc(N3CCCCC3)c2)cc1-c1ccc(C(=O)NCC2CC2)cc1 [GSK1917008],0,0,0,25,0,14,6,10,2,27,1,0,8,2,19,0,28,3,28,12
O=C(Nc1n[nH]c2nc(-c3ccccc3)ccc12)C1CC1 [SB-708999],100,62,41,16,22,6,9,37,0,2,12,14,9,0,3,17,12,63,8,18
Nc1ncc(-c2cn[nH]c2)c2scc(-c3ccc4c(c3)CCN4C(=O)Cc3ccccc3)c12 [GSK2593067],52,99.2,81,89,0,0,0,16,0,0,0,0,2,0,0,11,16,1,26,5
Cn1cc(-c2ccc3c(c2)CCN3C(=O)Cc2cc(F)cc(C(F)(F)F)c2)c2c(N)ncnc21 [GSK2635225],10,78,15,40,0,0,0,12,0,17,10,0,0,0,0,3,21,25,15,0
Cl.N#CCc1ccc(Nc2nccc(Nc3ccc(Oc4ccccc4)cc3)n2)cc1 [GW639905],7,0,9,13,0,26,100,0,0,6,72,0,4,0,40,0,0,98.9,0,0
